PD-1 reverse act = reversal of PD-1 mediated T-cell inhibition; 29,000 tested, under 10 active; primary human CD4 T cells, PD-L1 beads, CellTiter-Glo 96 h; activation, % (concentration not given with the values); call rule not given here
NOMO-1 viab = STK33 inhibitor candidate reducing NOMO-1 cell viability; NOMO-1 AML viability, CellTiter-Glo luminescence, 72 h; inhibition, % (concentration not given with the values); 7.5% of 37,000 active; in the data active means inhibition above about 80%; inconclusive means no clear call, values can overlap the other calls
U2OS ROS induce = raises reactive oxygen species in U2OS cancer cells; U2OS ROS induction, H2DCF-DA fluorescence; ROS induction (% of piperlongumine), % at 10 µM; 2% of 46,000 active; AID 624156; in the data active means ROS induction above about 79%, passing the limit was not always enough; inconclusive means no clear call, values can overlap the other calls
A number is an active result; i = inactive; ? = inconclusive; nt = not tested or not shown. This is one part of a sample in which hits are shown more often than they occur.

SMILES	PD-1 reverse act	NOMO-1 viab	U2OS ROS induce
C[C@H]1CN([C@@H](C)CO)C(=O)Cc2cc(NC(=O)CCCN(C)C)ccc2O[C@@H]1CN(C)CC1CCCCC1	nt	i	i
COc1ccc(CN(C)C[C@@H]2Oc3ccc(NS(=O)(=O)c4ccc(F)cc4)cc3CC(=O)N([C@@H](C)CO)C[C@@H]2C)cc1	nt	i	i
O=C(NCc1cc(F)cc2c1OCOC2)c1ccc2nonc2c1	nt	nt	i
CC1CCCCC1NS(=O)(=O)c1ccc(S(=O)(=O)N2CCN(c3ncccn3)CC2)cc1 (centres undefined)	nt	nt	i
O=S(=O)(c1ccccc1)N1CCN(CC(O)COc2ccc3c(c2)CCC3)CC1 (centres undefined)	i	i	i
COc1ccc(NC(=O)c2ccc3c(c2)OCCO3)cc1	nt	nt	i
Cc1ccc(N=Cc2c(Sc3ccc(Cl)cc3)nc3sccn23)cc1	nt	nt	i
CCc1cc2c(SCC(=O)c3ccc(Br)cc3)ncnc2s1	nt	nt	i
COc1ccc(CCn2c(=S)[nH]c3c(sc4ccccc43)c2=O)cc1OC	nt	nt	i
C=CCn1c(-c2ccccc2Cl)nc2ccccc21	nt	nt	i
CCC(C)Nc1cc(C)c(C#N)c2nc3ccccc3n12 (centres undefined)	nt	nt	i
COc1ccc(Cn2c(SCc3cccc(C(F)(F)F)c3)nc3ncccc3c2=O)cc1	nt	nt	i
C[C@]12CC[C@@H]3c4ccc(O)cc4CC[C@H]3[C@@H]1CC[C@@H]2O	nt	87	i
COc1ccc(N2C(=O)Cc3ccc(OC)cc3C2=O)cc1	i	120	i
c1cc(C2OCC3(CO2)COC(c2ccncc2)OC3)ccn1 (centres undefined)	nt	nt	i
Cc1ccc(OC(=O)OCSc2nn[nH]n2)cc1	i	119	i
Cc1ccc(C(O)(COC(=O)C(C)C)COC(=O)C(C)C)c(O)c1	i	117	i
COc1cc(O)c2c(=O)c(OC)c(-c3cc(O)c(OC)c(OC)c3)oc2c1	i	i	i
O=C(COc1ccc2c(=O)c(-c3ccccc3)coc2c1)OC1CCCCC1	nt	nt	i
C[C@@H]1CN([C@@H](C)CO)C(=O)c2cc(NC(=O)Nc3ccc(F)cc3)ccc2O[C@H]1CN(C)Cc1ccc(Cl)c(Cl)c1	i	124.6	i
CC(=O)c1ccc(NC(=O)CSc2nnc(N)s2)cc1	i	i	i
COc1cccc(-c2ncc(-c3ccccc3)o2)c1	i	i	84.7
COC(=O)[C@@]1(Cc2ccccc2N=[N+]=[N-])N=C(c2ccc(OCCCO)cc2)O[C@H]1c1ccccc1N=[N+]=[N-]	nt	nt	i
C[C@H]1CN([C@@H](C)CO)C(=O)c2cc(NC(=O)Nc3ccccc3)ccc2O[C@H]1CN(C)Cc1ccncc1	i	97.7	i
Cc1ccc2[nH]c(=O)c3cc(C(=O)N(C)c4cccc(Cl)c4)sc3c2c1	nt	nt	i
SMILES	PD-1 reverse act	NOMO-1 viab	U2OS ROS induce
CC(=O)N[C@H]1[C@H](O[C@H]2CC[C@@]3(C)C(CC[C@]4(C)C3CC=C3[C@@H]5CC(C)(C)CC[C@]5(C(=O)O)CC[C@]34C)C2(C)C)O[C@H](CO[C@@H]2OC[C@H](O)[C@H](O)[C@H]2O[C@@H]2OC[C@H](O)[C@H](O)[C@H]2O)[C@@H](O)[C@@H]1O (some centres undefined)	i	120.3	i
C[C@@H]1CN([C@H](C)CO)C(=O)c2cc(NC(=O)Nc3cccc4ccccc34)ccc2O[C@@H]1CN(C)Cc1ccc(C(F)(F)F)cc1	i	?	i
CC(C)CCNc1cc(C(C)C)c(C#N)c2nc3ccccc3n12	nt	nt	197
COc1ccc2[nH]c3c(=O)n(Cc4ccc(C(=O)NCCc5ccc(C)cc5)cc4)c(=S)[nH]c3c2c1	nt	nt	i
C[C@H]1CN([C@@H](C)CO)C(=O)Cc2cc(NC(=O)Nc3ccccc3)ccc2O[C@@H]1CN(C)S(=O)(=O)c1ccc(Cl)cc1	i	i	i
C[C@@H]1CN([C@@H](C)CO)C(=O)c2cccc(NC(=O)Nc3ccccc3)c2O[C@H]1CN(C)Cc1ccc(C(=O)Nc2ccccc2N)cc1	i	125	i
CC(=O)OC1C(C)OC(OC2C(CO)OC(OC(=O)[C@]34CCC(C)(C)CC3C3=CCC5[C@@]6(C)CC[C@H](OC7OC(CO)C(OC8OC(CO)C(OC9OCC(O)C(O)C9O)C(O)C8O)C(O)C7O)[C@@](C)(CO)C6CC[C@@]5(C)[C@]3(C)CC4)C(OC3OC(C)C(O)C(O)C3O)C2O)C(O)C1O (some centres undefined)	nt	nt	i
O=C(CCCn1sc2ccccc2c1=O)NC1CCCc2ccccc21 (centres undefined)	nt	nt	i
C[C@@H]1CN([C@@H](C)CO)C(=O)c2cccc(NC(=O)CCCCCC(=O)Nc3ccccc3N)c2O[C@@H]1CN(C)C(=O)Nc1ccc(C(F)(F)F)cc1	i	118	i
COc1ccc(S(=O)(=O)Nc2cccc3c2O[C@H](CN(C)Cc2ccc(C(F)(F)F)cc2)[C@H](C)CN([C@@H](C)CO)C3=O)cc1	i	i	i
C[C@H](CO)N1C[C@H](C)[C@@H](CN(C)C(=O)Nc2ccc(C(F)(F)F)cc2)Oc2c(NC(=O)Nc3ccccc3)cccc2C1=O	i	i	i
CSc1nc(-c2ccccc2)nc2c1Cc1ccccc1O2	nt	nt	i
CCC1(C)Cc2ccccc2-c2c1c(=O)n(-c1ccc(C)cc1)c1nncn21 (centres undefined)	nt	nt	i
Cc1cc(NCCO)n2c(nc3ccccc32)c1C#N	nt	nt	i
C[C@@H]1CN([C@@H](C)CO)C(=O)c2cccc(NC(=O)Nc3ccc(C(F)(F)F)cc3)c2O[C@@H]1CN(C)Cc1ccc(C(=O)Nc2ccccc2N)cc1	i	128	i
COc1ccc(S(=O)(=O)NCCC(=O)NC2CCCCC2)cc1	nt	nt	i
COc1ccc(NC(=O)N(C)C[C@H]2Oc3c(NC(=O)Nc4ccc(C(F)(F)F)cc4)cccc3C(=O)N([C@H](C)CO)C[C@@H]2C)cc1	i	103	i

Screening results as filed in PubChem BioAssay.
